37 compounds from the supplement of paper PMC11634586 can be followed below.

Structures can show the parent of a compound that is named as a salt. A number with no mark means an inactive call.

This experiment concerns NCI-H1688. Put plainly: inhibition of cell viability relative to untreated control (fraction); higher = stronger growth inhibition, active = 0.5 or more. The conditions noted are these: 30 µM; 24 h. In a few lines: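 After seeding at 3 × 10^3 cells/well in 96-well plates and a 24 h wait, NCI-H1688 small cell lung cancer cells received a natural compound library (TargetMol) at 30 µM for 24 h, kept at 37°C with 5% CO2. Triplicate readings of Cell Counting Kit-8 absorbance at 450 nm measured viability. Each value is the inhibition of cell viability as a fraction, derived from viability normalised to untreated cells.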
In the case of `O=c1[nH]cnc2c1ncn2[C@H]1C[C@H](O)[C@@H](CO)O1` [2'-Deoxyinosine], the “inhibition of cell viability” value is -0.00407.
For the compound `CCCCCCCCCCCCCCCCCCCCCCO` [Behenic alcohol], the “inhibition of cell viability” value was -0.0686.
Take `Nc1ncnc2c1ncn2[C@@H]1O[C@H](CO)C[C@H]1O` [Cordycepin]: the “inhibition of cell viability” value was -0.154.
Turning to `O=c1c(-c2ccc(O[C@@H]3O[C@H](CO)[C@@H](O)[C@H](O)[C@H]3O)cc2)coc2cc(O)cc(O)c12` [Sophoricoside], the “inhibition of cell viability” value was 0.495.
On to `Cc1cc2nc3c(=O)[nH]c(=O)nc-3n(C[C@H](O)[C@H](O)[C@H](O)COP(=O)(O)O)c2cc1C` [Flavin mononucleotide], for which the “inhibition of cell viability” value is 0.0137.
In the case of `O=C(O[C@@H]1Cc2c(O)cc(O)cc2O[C@@H]1c1ccc(O)c(O)c1)c1cc(O)c(O)c(O)c1` [(-)-Epicatechin gallate], the “inhibition of cell viability” value is 0.121.
As for `CC(=O)C1=C(O)C=C2Oc3c(C(C)=O)c(O)c(C)c(O)c3C2(C)C1=O` (stereo in doubt) [Usnic Acid], the figure is 0.273; as for `OCc1ccc(O[C@@H]2O[C@H](CO)[C@@H](O)[C@H](O)[C@H]2O)cc1` [Gastrodin], -0.283.
In the case of `CC(C)[C@@H]1CC[C@@H](C)C[C@H]1O` [L-Menthol], the “inhibition of cell viability” value was 0.178.
With `Cc1cccc2c3c(ccc12)C1=C(C(=O)C3=O)[C@@H](C)CO1` [Dihydrotanshinone I], the “inhibition of cell viability” value is 0.992 (active).
`COc1cc(C=O)ccc1O` [Vanillin]: the “inhibition of cell viability” value is 0.219.
In the case of `C[C@@H]1O[C@@H](O[C@H]2[C@H](O[C@H]3CC[C@@]4(C)[C@@H](CC[C@]5(C)[C@@H]4CC=C4[C@@H]6CC(C)(C)CC[C@]6(C(=O)O[C@@H]6O[C@H](CO[C@@H]7O[C@H](CO)[C@@H](O)[C@H](O)[C@H]7O)[C@@H](O)[C@H](O)[C@H]6O)CC[C@]45C)[C@]3(C)CO)OC[C@H](O)[C@@H]2O)[C@H](O)[C@H](O[C@@H]2O[C@H](CO)[C@@H](O[C@@H]3O[C@H](CO)[C@@H](O)[C@H](O)[C@H]3O)[C@H](O)[C@H]2O)[C@H]1O` [Macranthoidin B], the “inhibition of cell viability” value is 0.21.
Take `C[C@H](CCC(=O)O)[C@H]1CC[C@H]2[C@@H]3C(=O)C[C@@H]4CC(=O)CC[C@]4(C)[C@H]3CC(=O)[C@]12C` [Dehydrocholic acid]: the “inhibition of cell viability” value was -0.142.
As for `COc1cc(O)c(C(C)=O)c(OC)c1` [Xanthoxyline], the figure is -0.308; as for `CN(C)[C@@H]1C(O)=C(C(N)=O)C(=O)[C@@]2(O)C(O)=C3C(=O)c4c(O)ccc(Cl)c4[C@@](C)(O)[C@H]3C[C@@H]12` [Chlortetracycline hydrochloride], -0.0618.
Consider `OC[C@H]1O[C@H](O[C@H]2[C@H](O)[C@@H](O)[C@H](O)O[C@@H]2CO)[C@H](O)[C@@H](O)[C@@H]1O` [Maltose], for which the “inhibition of cell viability” value is 0.0503.
`CC[C@H]1OC(=O)[C@H](C)[C@@H](O[C@H]2C[C@@](C)(OC)[C@@H](O)[C@H](C)O2)[C@H](C)[C@@H](O[C@@H]2O[C@H](C)C[C@H](N(C)C)[C@H]2O)[C@](C)(O)C[C@@H](C)CN(C)[C@H](C)[C@@H](O)[C@]1(C)O` [Azithromycin dihydrate]: the “inhibition of cell viability” value was 0.037.
To `C[N+](C)(C)CC(O)CC(=O)[O-]` (racemic) [DL-Carnitine] belongs 0.00503; to `O=c1cc(-c2ccc(O)c(O)c2)oc2cc(O)cc(O)c12` [Luteolin], 0.794 (active); to `C[C@H]1O[C@@H](O[C@H]2[C@@H](O)C[C@H](O[C@H]3[C@@H](O)C[C@H](O[C@H]4CC[C@@]5(C)[C@H](CC[C@@H]6[C@@H]5C[C@@H](O)[C@]5(C)[C@@H](C7=CC(=O)OC7)CC[C@]65O)C4)O[C@@H]3C)O[C@@H]2C)C[C@H](O)[C@@H]1O` [Digoxin], 0.995 (active).
Take `Nc1ncnc2c1ncn2C1CC(O)C(CO)O1` (configuration not stated) [2'-Deoxyadenosine monohydrate]: the “inhibition of cell viability” value is -0.0483.
`O=C1CCC[C@@H]2[C@H]3CCC[N+]4([O-])CCC[C@@H](CN12)[C@@H]34` (some centres not stated) [Oxymatrine]: the “inhibition of cell viability” value is 0.0776.
As to `OC[C@H]1O[C@@H](OCCc2ccc(O)cc2)[C@H](O)[C@@H](O)[C@@H]1O` [Salidroside], the “inhibition of cell viability” value is -0.0108.
As for `O=c1cc(-c2ccccc2)oc2cc(O)c(O)c(O)c12` [Baicalein], the “inhibition of cell viability” value was 0.728 (active).
To `CC[C@@H]1C(=O)OC[C@@H]1Cc1cncn1C` [Pilocarpine nitrate] belongs -0.128; to `C[C@H](CCC(=O)O)[C@H]1CC[C@H]2[C@@H]3C[C@H](O)[C@@H]4C[C@H](O)CC[C@]4(C)[C@H]3CC[C@]12C` [Hyodeoxycholic acid (HDCA)], -0.163.
For `COc1cc(C(=O)O)cc(OC)c1O` [Syringic acid], the “inhibition of cell viability” value was 0.0408.
`N[C@@H](CCC(=O)N[C@@H](CS)C(=O)NCC(=O)O)C(=O)O` [Glutathione]: the “inhibition of cell viability” value was -0.00752.
Turning to `CC[C@H](C)[C@H](N)C1=N[C@H](C(=O)N[C@@H](CC(C)C)C(=O)N[C@H](CCC(=O)O)C(=O)N[C@H](C(=O)N[C@H]2CCCCNC(=O)[C@H](CC(N)=O)NC(=O)[C@@H](CC(=O)O)NC(=O)[C@H](Cc3cnc[nH]3)NC(=O)[C@@H](Cc3ccccc3)NC(=O)[C@H]([C@@H](C)CC)NC(=O)[C@@H](CCCN)NC2=O)[C@@H](C)CC)CS1` [Bacitracin], the “inhibition of cell viability” value was -0.0913.
Regarding `CNC[C@@H](O)c1ccc(O)c(O)c1` [L-Adrenaline], the “inhibition of cell viability” value is 0.0228.
Regarding `COC(=O)C1=CO[C@@H](O[C@@H]2O[C@H](CO)[C@@H](O)[C@H](O)[C@H]2O)[C@@H]2C(CO)=CC[C@H]12` [Geniposide], the “inhibition of cell viability” value is 0.00243.
`Cn1c(=O)c2[nH]cnc2n(C)c1=O` [Aminophylline]: the “inhibition of cell viability” value is 0.644 (active).
For the compound `Cn1cnc2c1c(=O)[nH]c(=O)n2C` [Theobromine], the “inhibition of cell viability” value was 0.0986.
To `Cc1cc(O)c2c(c1)C(=O)c1cccc(O)c1C2=O` [Chrysophanic Acid] belongs -0.28; to `COc1ccc(-c2cc(=O)c3c(O)c(OC)c(O[C@@H]4O[C@H](CO[C@@H]5O[C@@H](C)[C@H](O)[C@@H](O)[C@H]5O)[C@@H](O)[C@H](O)[C@H]4O)cc3o2)cc1` [Pectolinarin], 0.194; to `O=c1c(-c2ccc(O)cc2)coc2cc(O)cc(O)c12` [Genistein], 0.7 (active).
With `COc1cc2c(cc1O)[C@@H](Cc1ccc(O)c(Oc3ccc(C[C@@H]4c5cc(OC)c(OC)cc5CCN4C)cc3)c1)N(C)CC2` [Daurisoline], the “inhibition of cell viability” value was 0.977 (active).
